Test results taken from PubChem BioAssay (Tox21).
Results filed as inconclusive are left out. Where a call stands in place of a potency, no number is given. A number with no mark means an inactive call. Active and inactive are the calls of the source. Unless noted, the call rests on the fitted dose curve; in most records, active means well fitted curve in the direction sought with a large enough effect in the repeat runs; inconclusive means weak or mixed curves; inactive means no such curve, though single readings can be large; an effect the other way counts as inactive or inconclusive.

How the values were obtained:
[1] = qHTS assay to identify aromatase inhibitors - cell viability counter screen (AID 743084);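 further: cells stimulated with testosterone during compound exposure; nearly all actives have a fitted effect of over 55% in size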
[2] = biological target: Aryl hydrocarbon receptor (Homo sapiens) (UniProt P35869); assay: qHTS assay to identify small molecule that activate the aryl hydrocarbon receptor (AhR) signaling pathway (AID 743085); further: nearly all actives have a fitted effect of over 15% in size; further: potency means the concentration at half of the fitted maximal effect;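 on activation: HG2L7.5c1 human HepG2 liver cells with stably integrated DRE-driven firefly reporter; series mostly up to about 70 µM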
How it was run: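 HepG2 cells (HG2L7.5c1) stably carrying a firefly luciferase reporter driven by 20 dioxin responsive elements were exposed to compound for 24 h at 37C after a 5 h settling period; luminescence rise (ONE-Glo) indicated activation.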

[3] = qHTS assay to identify small molecule that activate the aryl hydrocarbon receptor (AhR) signaling pathway - cell viability counter screen (AID 743086);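 further: HepG2 liver cells carrying the AhR DRE luciferase reporter; series mostly up to about 70 µM; nearly all actives have a fitted effect of over 45% in size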
How it was run: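 HepG2-AhR-luc (HG2L7.5c1) cells, 4000/well, treated 24 h at 37 C with compound; viability measured as CellTiter-Fluor fluorescence after 30 min in the same wells as the luciferase read.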

[4] = biological target: Peroxisome proliferator-activated receptor gamma (Homo sapiens) (UniProt P37231); assay: qHTS assay to identify small molecule agonists of the peroxisome proliferator-activated receptor gamma (PPARg) signaling pathway (AID 743094; active means well fitted activation curve with a large enough effect in the signal ratio in the repeat runs, not every such curve was filed as active; the % refers to the signal ratio)
How it was run: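 Quantitative HTS agonist mode: stable HEK293H line with UAS-beta-lactamase reporter under PPARg control, 17 h compound exposure at 37C, fluorescence after 1 h FRET substrate loading at room temperature.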

[5] = qHTS assay to identify small molecule antagonists of the peroxisome proliferator-activated receptor gamma (PPARg) signaling pathway - cell viability counter screen (AID 743194); further: nearly all actives have a fitted effect of over 55% in size
How it was run: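 Cytotoxicity counter screen in PPARg-bla HEK293H cells, same wells as reporter assay. Compounds plus 50 nM rosiglitazone (final) for 17 h at 37 C, then viability read by CellTiter-Glo luminescence.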

[6] = qHTS assay for small molecule agonists of the antioxidant response element (ARE) signaling pathway - cell viability counter screen (AID 743203; calls by dose curve; further: nearly all actives have a fitted effect of over 55% in size)
How it was run: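 Seeded at 2,000 cells/well, ARE-bla HepG2 cells were incubated 5 hrs before compound addition. After 16 hrs of treatment at 37C with 5% CO2, CellTiter-Glo reagent was added and luminescence read 30 min later.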

[7] = qHTS assay for small molecule activators of the heat shock response signaling pathway - cell viability counter screen (AID 743209); further: nearly all actives have a fitted effect of over 50% in size
How it was run: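 First, HSE-bla HeLa cells were seeded at 1500 cells/well and kept overnight at 37 C. Next, compounds were pinned in and incubated 5 h. After the FRET substrate step, CellTiter-Glo was added and luminescence read 30 min later.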

[8] = qHTS assay for small molecule activators of the heat shock response signaling pathway (AID 743210; active means well fitted activation curve with a large enough effect in the signal ratio in the repeat runs, with a control signal flat, not every such curve was filed as active; the % refers to the signal ratio; further: series mostly up to about 63 µM)
How it was run: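 HSE-bla HeLa cells (beta-lactamase reporter under heat shock response elements), plated overnight, then exposed to compounds 5 h at 37 C; LiveBLAzer B/G FRET substrate added, 2.5 h at room temperature, fluorescence intensity read.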

[9] = qHTS assay to identify small molecule agonists of the peroxisome proliferator-activated receptor delta (PPARd) signaling pathway - cell viability counter screen (AID 743211); further: nearly all actives have a fitted effect of over 55% in size
How it was run: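 PPARd-bla HEK293H cells (UAS-beta-lactamase reporter) were treated with compounds for 17 h at 37 C. Viability was then read in the same wells by CellTiter-Glo luminescence after 30 min at room temperature.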

[10] = biological target: Peroxisome proliferator-activated receptor delta (Homo sapiens) (UniProt Q03181); assay: qHTS assay to identify small molecule agonists of the peroxisome proliferator-activated receptor delta (PPARd) signaling pathway (AID 743212; calls by dose curve)
How it was run: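 GeneBLAzer UAS-bla HEK293H cells carrying a PPARδ construct were exposed to compounds at 37 °C. Beta-lactamase activity was read by FRET fluorescence after 2 h at room temperature with LiveBLAzer B/G substrate.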

[11] = qHTS assay to identify small molecule antagonists of the peroxisome proliferator-activated receptor delta (PPARd) signaling pathway - cell viability counter screen (AID 743213); further: nearly all actives have a fitted effect of over 50% in size
How it was run: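 HEK293H PPARd UAS-bla cells, 5 h pre-incubation, compound + L165041 300 nM final, 17 h 37 C; B/G FRET substrate 2 h RT; then CellTiter-Glo 30 min RT, luminescence.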

[12] = biological target: Peroxisome proliferator-activated receptor delta (Homo sapiens) (UniProt Q03181); assay: qHTS assay to identify small molecule antagonists of the peroxisome proliferator-activated receptor delta (PPARd) signaling pathway (AID 743215; active means well fitted inhibition curve with a large enough effect in the signal ratio in the repeat runs, not every such curve was filed as active; the % refers to the signal ratio;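 further: cells stimulated with agonist L165041 at 300 nM final during compound exposure; series mostly up to about 62 µM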)
How it was run: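 Inhibition of L165041-driven (300 nM final) PPARd signaling is scored in HEK293H UAS-bla cells. Exposure lasts 17 h at 37 C; beta-lactamase activity is then read by FRET substrate fluorescence after 2 h at room temperature.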

[13] = qHTS assay to identify small molecule agonists of the farnesoid-X-receptor (FXR) signaling pathway - cell viability counter screen (AID 743218); further: nearly all actives have a fitted effect of over 45% in size
How it was run: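 Cytotoxicity counter-screen run in parallel, same wells: FXR-UAS-bla HEK 293T cells dosed 16 h at 37 C, viability read by CellTiter-Glo luminescence after 30 min at room temperature.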

[14] = qHTS assay to identify small molecule antagonists of the farnesoid-X-receptor (FXR) signaling pathway - cell viability counter screen (AID 743221; active means well fitted cell-killing curve with a large enough effect in the repeat runs, not every such curve was filed as active; further: nearly all actives have a fitted effect of over 50% in size)
How it was run: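 FXR-UAS-bla HEK 293T cells were treated with test compounds plus chenodeoxycholic acid (50 uM final) for 16 h at 37 C. Cell viability in the same wells was then read as CellTiter-Glo luminescence after 30 min at room temperature.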

[15] = biological target: Vitamin D3 receptor (Homo sapiens) (UniProt P11473); assay: qHTS assay to identify small molecule agonists of the vitamin D receptor (VDR) signaling pathway (AID 743222; calls by dose curve)
How it was run: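 Quantitative HTS agonist-mode screen: compounds in DMSO were pin-transferred onto VDR-bla cells and incubated 16 h at 37C, 5% CO2. Reporter activity was detected with LiveBLAzer B/G FRET substrate after 2 h at room temperature.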

[16] = biological target: Vitamin D3 receptor (Homo sapiens) (UniProt P11473); assay: qHTS assay to identify small molecule antagonists of the vitamin D receptor (VDR) signaling pathway (AID 743223; active means well fitted inhibition curve with a large enough effect in the signal ratio in the repeat runs, not every such curve was filed as active; the % refers to the signal ratio)
How it was run: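 VDR-bla cells were plated, incubated 4 h at 37C, then given compound and 1alpha,25-dihydroxyvitamin D3 (3 nM final). After 16 h at 37C, LiveBLAzer B/G FRET substrate was added for 2 h at room temperature and fluorescence read.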

[17] = biological target: Peroxisome proliferator-activated receptor gamma (Homo sapiens) (UniProt P37231); assay: qHTS assay to identify small molecule antagonists of the peroxisome proliferator-activated receptor gamma (PPARg) signaling pathway (AID 743191; calls by dose curve; further: series mostly up to about 63 µM; nearly all actives have a fitted effect of over 30% in size)
How it was run: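 GeneBLAzer PPARg UAS-bla HEK293H cells, 5 h post-plating, exposed to compounds 17 h at 37C. LiveBLAzer B/G FRET substrate added for 1 h at room temperature; beta-lactamase reporter read by fluorescence intensity.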

[18] = qHTS assay for small molecule agonists of the antioxidant response element (ARE) signaling pathway (AID 743202; active means well fitted activation curve with a large enough effect in the signal ratio in the repeat runs, not every such curve was filed as active; the % refers to the signal ratio)
How it was run: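 ARE-bla HepG2 cells (beta-lactamase reporter under the antioxidant response element), plated 5 hours, then exposed to compounds 16 hours at 37 C. LiveBLAzer B/G FRET substrate added for 2 hours at room temperature; fluorescence intensity read.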

[19] = biological target: Bile acid receptor (Homo sapiens) (UniProt Q96RI1); assay: qHTS assay to identify small molecule antagonists of the farnesoid-X-receptor (FXR) signaling pathway (AID 743217; active means well fitted inhibition curve with a large enough effect in the signal ratio in the repeat runs, not every such curve was filed as active; the % refers to the signal ratio)
How it was run: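 Antagonist mode against 50 uM (final) chenodeoxycholic acid stimulation in FXR-bla HEK 293T cells, 16 h at 37 °C. Inhibition detected as reduced beta-lactamase activity via LiveBLAzer B/G FRET fluorescence after 2 h at room temperature.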

[20] = biological target: Bile acid receptor (Homo sapiens) (UniProt Q96RI1); assay: qHTS assay to identify small molecule agonists of the farnesoid-X-receptor (FXR) signaling pathway (AID 743220; active means well fitted activation curve with a large enough effect in the signal ratio in the repeat runs, not every such curve was filed as active; the % refers to the signal ratio)
How it was run: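 Beta-lactamase reporter under UAS control in GeneBLAzer FXR HEK 293T cells (5000/well) measured with LiveBLAzer FRET substrate after 2 h at room temperature. Compound exposure lasted 16 h at 37C.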

Chain of Peroxisome proliferator-activated receptor gamma (Homo sapiens) (P37231 whole entry, looked up): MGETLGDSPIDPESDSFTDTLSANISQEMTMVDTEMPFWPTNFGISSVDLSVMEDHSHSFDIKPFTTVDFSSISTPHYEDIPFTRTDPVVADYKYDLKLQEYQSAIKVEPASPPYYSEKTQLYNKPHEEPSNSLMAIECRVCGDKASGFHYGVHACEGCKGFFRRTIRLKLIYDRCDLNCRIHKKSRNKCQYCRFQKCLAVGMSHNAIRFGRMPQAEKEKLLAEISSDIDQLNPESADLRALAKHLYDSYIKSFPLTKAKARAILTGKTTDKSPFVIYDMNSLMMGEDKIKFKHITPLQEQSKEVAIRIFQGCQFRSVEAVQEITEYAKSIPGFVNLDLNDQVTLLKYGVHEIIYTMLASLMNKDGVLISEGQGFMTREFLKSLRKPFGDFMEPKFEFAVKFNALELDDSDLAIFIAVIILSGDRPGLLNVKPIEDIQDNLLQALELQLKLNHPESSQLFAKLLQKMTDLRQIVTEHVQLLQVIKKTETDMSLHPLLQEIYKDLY
Chain of Bile acid receptor (Homo sapiens) (Q96RI1 whole entry, looked up): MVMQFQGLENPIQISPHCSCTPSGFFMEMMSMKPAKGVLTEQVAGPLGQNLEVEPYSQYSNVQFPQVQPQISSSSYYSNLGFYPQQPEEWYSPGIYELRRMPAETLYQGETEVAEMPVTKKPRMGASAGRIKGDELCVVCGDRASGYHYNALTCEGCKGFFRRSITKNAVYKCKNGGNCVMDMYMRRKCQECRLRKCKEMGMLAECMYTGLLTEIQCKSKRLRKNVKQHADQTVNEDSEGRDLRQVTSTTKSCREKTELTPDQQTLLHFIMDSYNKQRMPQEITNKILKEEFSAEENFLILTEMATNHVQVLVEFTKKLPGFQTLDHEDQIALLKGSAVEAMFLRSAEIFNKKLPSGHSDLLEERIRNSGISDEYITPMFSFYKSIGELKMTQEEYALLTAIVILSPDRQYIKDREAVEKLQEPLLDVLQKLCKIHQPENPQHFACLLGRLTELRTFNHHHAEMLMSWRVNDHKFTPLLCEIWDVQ
Chain of Vitamin D3 receptor (Homo sapiens) (P11473 whole entry, looked up): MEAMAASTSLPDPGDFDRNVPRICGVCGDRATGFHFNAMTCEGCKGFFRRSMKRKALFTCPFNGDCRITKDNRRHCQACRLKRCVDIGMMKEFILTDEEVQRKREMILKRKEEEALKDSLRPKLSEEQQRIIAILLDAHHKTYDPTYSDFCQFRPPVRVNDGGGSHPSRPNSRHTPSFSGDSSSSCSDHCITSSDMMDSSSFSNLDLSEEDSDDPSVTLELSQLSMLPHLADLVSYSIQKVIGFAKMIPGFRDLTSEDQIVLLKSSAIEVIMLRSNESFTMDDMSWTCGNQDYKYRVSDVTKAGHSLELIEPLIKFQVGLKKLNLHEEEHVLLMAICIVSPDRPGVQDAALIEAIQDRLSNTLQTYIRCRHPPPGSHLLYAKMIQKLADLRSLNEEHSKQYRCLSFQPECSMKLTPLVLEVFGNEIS
Chain of Aryl hydrocarbon receptor (Homo sapiens) (P35869 whole entry, looked up): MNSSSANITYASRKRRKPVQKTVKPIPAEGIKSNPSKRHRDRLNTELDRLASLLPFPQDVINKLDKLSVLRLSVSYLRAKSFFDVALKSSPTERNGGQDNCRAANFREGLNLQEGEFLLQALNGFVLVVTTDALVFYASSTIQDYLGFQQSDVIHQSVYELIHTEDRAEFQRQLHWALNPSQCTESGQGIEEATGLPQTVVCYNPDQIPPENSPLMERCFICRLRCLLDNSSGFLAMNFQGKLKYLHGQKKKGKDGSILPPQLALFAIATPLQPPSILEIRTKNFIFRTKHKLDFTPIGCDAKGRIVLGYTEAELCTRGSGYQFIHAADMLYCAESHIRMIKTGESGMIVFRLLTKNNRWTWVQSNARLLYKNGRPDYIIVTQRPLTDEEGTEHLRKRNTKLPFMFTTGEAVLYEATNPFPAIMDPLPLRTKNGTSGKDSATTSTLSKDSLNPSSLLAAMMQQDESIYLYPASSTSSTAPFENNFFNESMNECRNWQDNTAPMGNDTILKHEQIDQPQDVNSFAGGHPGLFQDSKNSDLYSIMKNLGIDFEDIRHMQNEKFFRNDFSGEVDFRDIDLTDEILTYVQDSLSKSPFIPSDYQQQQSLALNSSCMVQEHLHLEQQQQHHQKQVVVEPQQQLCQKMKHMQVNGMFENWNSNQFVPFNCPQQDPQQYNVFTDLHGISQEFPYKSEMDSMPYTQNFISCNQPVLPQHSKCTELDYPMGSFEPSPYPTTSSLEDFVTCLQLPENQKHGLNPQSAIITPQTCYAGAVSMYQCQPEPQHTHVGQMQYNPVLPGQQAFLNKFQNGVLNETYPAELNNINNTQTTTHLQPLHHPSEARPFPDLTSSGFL
Chain of Peroxisome proliferator-activated receptor delta (Homo sapiens) (Q03181 whole entry, looked up): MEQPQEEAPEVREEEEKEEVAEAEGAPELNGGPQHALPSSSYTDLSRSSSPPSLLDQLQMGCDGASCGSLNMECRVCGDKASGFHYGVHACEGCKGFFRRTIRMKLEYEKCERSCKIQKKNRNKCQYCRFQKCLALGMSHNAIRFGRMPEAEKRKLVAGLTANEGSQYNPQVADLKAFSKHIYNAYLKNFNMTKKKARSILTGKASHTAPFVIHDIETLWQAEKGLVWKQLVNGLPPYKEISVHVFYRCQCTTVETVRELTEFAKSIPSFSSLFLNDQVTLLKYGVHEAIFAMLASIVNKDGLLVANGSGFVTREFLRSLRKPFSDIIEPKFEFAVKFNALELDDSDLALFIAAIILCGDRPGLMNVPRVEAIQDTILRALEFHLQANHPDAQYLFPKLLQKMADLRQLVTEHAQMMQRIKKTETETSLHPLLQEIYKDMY

Structure (SMILES)	outcome [1]	Potency [2]	outcome [3]	outcome [4]	outcome [5]	outcome [6]	Potency [7]	outcome [8]	outcome [9]	outcome [10]	outcome [11]	outcome [12]	outcome [13]	outcome [14]	outcome [15]	outcome [16]	outcome [17]	Potency [18]	outcome [19]	outcome [20]
CN(C)CCc1c[nH]c2ccc(CS(=O)(=O)N3CCCC3)cc12	inactive	inactive	inactive	inactive	inactive	inactive	inactive	inactive	inactive	inactive	inactive	inactive	inactive	inactive	inactive	inactive	–	–	–	–
C=CCON/C(CCC)=C1\C(=O)CC(C)(C)C(C(=O)OC)=C1O	inactive	inactive	inactive	–	inactive	inactive	inactive	inactive	inactive	inactive	inactive	inactive	inactive	inactive	inactive	inactive	inactive	inactive	inactive	–
O=CN1CCCCC1	inactive	inactive	inactive	–	inactive	inactive	inactive	inactive	inactive	inactive	inactive	inactive	inactive	inactive	inactive	inactive	inactive	inactive	–	–
Cc1ccc(O)c([N+](=O)[O-])c1	inactive	inactive	inactive	–	inactive	inactive	inactive	inactive	inactive	inactive	inactive	inactive	inactive	inactive	inactive	inactive	inactive	–	inactive	inactive
Cc1ccc(OC(=O)CC(C)C)cc1	inactive	inactive	inactive	inactive	inactive	inactive	inactive	inactive	inactive	inactive	inactive	–	inactive	–	–	–	–	–	inactive	–
C=COCCCCO	inactive	inactive	inactive	inactive	inactive	inactive	inactive	inactive	inactive	–	inactive	inactive	inactive	inactive	–	–	–	–	–	–
CCC(C)SSC(C)CC (stereo not given)	inactive	inactive	inactive	inactive	inactive	inactive	inactive	inactive	inactive	–	inactive	–	inactive	–	inactive	inactive	–	–	–	–
O=C(c1ccccc1)c1cccc(O)c1	inactive	inactive	inactive	inactive	–	inactive	inactive	inactive	inactive	inactive	inactive	–	inactive	inactive	inactive	inactive	–	–	–	–
Cc1ccc2ccccc2n1	inactive	inactive	inactive	–	inactive	inactive	inactive	–	inactive	–	inactive	inactive	inactive	–	inactive	inactive	inactive	inactive	–	–
O=C(O)/C=C(\CC(=O)O)C(=O)O	inactive	inactive	inactive	inactive	inactive	inactive	inactive	inactive	–	–	inactive	inactive	inactive	–	inactive	inactive	–	inactive	–	–
C=CC(=O)CC	inactive	inactive	inactive	–	inactive	inactive	inactive	inactive	inactive	inactive	inactive	inactive	inactive	inactive	inactive	inactive	inactive	inactive	–	inactive
C/C(=N\O)c1ccc(OCC(=O)N2CCCCC2)cc1	inactive	5.96 µM (active)	inactive	inactive	inactive	inactive	inactive	inactive	inactive	inactive	inactive	inactive	inactive	inactive	–	–	–	–	–	inactive
COC(=O)C(c1ccccc1Cl)N1CCc2sccc2C1 (stereo not given)	inactive	inactive	inactive	–	inactive	inactive	inactive	inactive	inactive	inactive	inactive	inactive	inactive	inactive	inactive	inactive	inactive	inactive	–	–
